This note sets out measurements from PubChem BioAssay AID1851 (National Center for Advancing Translational Sciences (NCATS), 2009).

Hit rate of the full screen: of about 16,000 compounds, about 4,000 (25%) were called active. Not shown: some 26% with an inconclusive outcome. Calls come from the whole dose curve; as a rule, active = well fitted curve in the direction sought with a large enough effect; inconclusive = small, poorly fitted or top-dose-only effect, or effect the other way; inactive = no such curve, though single readings can be large or run the other way. A selection follows. More than one record can exist for a structure, and the calls need not agree.
% is set by controls: 0 for no effect and ±100 for the full control effect.

For this experiment, the target named is Cytochrome P450 2C9 (Homo sapiens) (UniProt P11712). Kind of experiment: Cytochrome panel assay with activity outcomes. As to conditions: recombinant CYP, pro-luciferin dealkylation, luminescence, p450-cyp2c9; series mostly up to 57.1 µM; activity, negative = inhibition: at the top concentration. Here is the method: The P450 gene superfamily is involved in the metabolism and clearance of xenobiotics. This assay used various human CYP P450 isozymes to measure the dealkylation of various pro-luciferin substrates to luciferin. The luciferin is then measured by luminescence after the addition of a luciferase detection reagent. Pro-luciferin substrate concentration in the assay was equal to its KM for its CYP P450 isozyme. Inhibitors and some substrates limit the production of luciferin, and decrease measured luminescence.
Sequence of Cytochrome P450 2C9 (Homo sapiens) (P11712 whole entry, looked up): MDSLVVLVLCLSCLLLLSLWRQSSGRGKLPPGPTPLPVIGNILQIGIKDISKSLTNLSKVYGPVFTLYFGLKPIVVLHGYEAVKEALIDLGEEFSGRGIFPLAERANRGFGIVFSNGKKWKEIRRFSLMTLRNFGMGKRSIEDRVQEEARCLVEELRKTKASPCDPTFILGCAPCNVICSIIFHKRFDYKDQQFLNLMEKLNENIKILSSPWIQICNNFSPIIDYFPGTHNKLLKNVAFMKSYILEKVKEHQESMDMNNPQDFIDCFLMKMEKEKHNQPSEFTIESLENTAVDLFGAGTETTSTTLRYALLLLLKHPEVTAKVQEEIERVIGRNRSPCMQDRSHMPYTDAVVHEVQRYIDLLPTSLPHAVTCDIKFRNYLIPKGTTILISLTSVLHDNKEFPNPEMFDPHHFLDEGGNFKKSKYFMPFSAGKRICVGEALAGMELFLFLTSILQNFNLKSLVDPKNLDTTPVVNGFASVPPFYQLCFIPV
NCGC Assay Protocol Summary:
1, Reagent, 2 uL, Isozyme and Pro-Luciferin
2, Library compounds, 23 nl, 40 uM to 0.24 nM dilution series
3, Controls, 23 nl, Isozyme specific inhibitor
4, Reagent, 2 uL, NADPH regeneration solution
5, Incubation time, 60 min, Isozyme specific temperature
6, Reagent, 4ul, Detection reagent
7, Incubation time, 20 min, Isozyme specific temperature
8, Detection, 1 sec, ViewLux luminescent read
The luciferase-based P450-GloTM Screening Systems were obtained from Promega (Madison, WI) for CYP 1A2 (V9770), CYP 2C9 (V9790), CYP2 C19 (V9880), CYP 2D6 (V9890), and CYP 3A4 Luciferin-PPXE (V9910) and were adapted for 1,536-well microplates and an automated protocol. The control compounds furafylline for 1A2 (F124), sulfaphenazole for CYP 2C9 (S0758), ketoconazole for CYP 2C19 (K1003), quinidine for 2D6 (Q3625), and ketoconazole for 3A4 (K1003) were purchased from Sigma Aldrich (St. Louis, MO). Recombinant P450 enzymes were obtained from baculovirus constructs expressed in insect cells (BD/Gentest).
Medium-binding white solid Kalypsys plates used. Mixtures kept on ice. 1A2: 10 nM 1A2, 100 uM Luc-ME, 100 mM KPO4; 2C9: 10 nM 2C9, 100 uM Luc-H, 25 mM KPO4; 2C19: 5 nM 2C19, 10 uM Luc-H EGE, 50 mM KPO4; 2D6: 5 nM 2D6, 30 uM Luc-ME EGE, 100 mM KPO4; 3A4: 10 nM, 25 uM Luc-PPXE. All amounts are reflected in their final concentration, working concentration is 2x.
NADPH regeneration solution: 1.3 mM NADP+, 3.3 mM glucose-6-phosphate, 3.3 mM MgCl2, 0.4 U/mL glucose-6-phosphate dehydrogenase for all isozymes, 200 mM KPO4 for 3A4. Mixture prepared at RT but kept on ice during automated run.
RT incubation in auxilliary plate hotel for 1A2, 2D6, and 3A4; 37C for 2C9 and 2C19.
Keywords: P450, CYP1A2, CYP2C19, CYP2C9, CYP2D6, CYP3A4, Luciferase, MLSMR, MLSCN, NIH Roadmap, qHTS, NCGC
Regarding `O=C(O)C[C@H]1NCc2cc3ccccc3nc21`, the activity, negative = inhibition was -0.422% [at 11.4 µM] (inactive). Regarding `Cc1cc(OC(=O)CCCNC(=O)OC(C)(C)C)c2c3c(c(=O)oc2c1)CCC3`, the AC50 was 11200 nM (active).

With `C[N+]1([O-])[C@@H]2CC[C@H]1CC(OC(=O)[C@@H](CO)c1ccccc1)C2` (stereo partly drawn), the activity, negative = inhibition is 21.1% [at 25.6 µM] (inactive).

Turning to `O=C(O)Cc1cccnc1C(=O)O`, the activity, negative = inhibition result is “inactive”.

Consider `CC[C@]1(OC(=O)CN)C(=O)OCc2c1cc1n(c2=O)Cc2cc3ccccc3nc2-1`, for which the activity, negative = inhibition is 6.92% [at 11.4 µM] (inactive). Consider `N[C@H](Cn1ccc(=O)[nH]c1=O)C(=O)O`, for which the “activity, negative = inhibition” value was -9.73% (inactive). For the compound `CC(C)C[C@H]1C(=O)N2CCC[C@@H]2[C@@]2(O)O[C@](NC(=O)[C@@H]3C=C4c5cccc6[nH]cc(c56)C[C@@H]4N(C)C3)(C(C)C)C(=O)N12`, the activity, negative = inhibition is -20.9% [at 25.6 µM] (inactive). Still for that read-out and setting: to `C=C[C@@H]1CN2CC[C@H]1C[C@H]2[C@H](O)c1ccnc2ccccc12` belongs -2.06% [at 11.4 µM] (inactive); to `COC(=O)NC/C=C\c1nc(CC/C=C\C(=O)O[C@H]2C[C@H]3CC(=O)O[C@@H](/C=C\CC(C)C)C[C@@H]4CC[C@H](C)[C@H](C[C@@H](OC)C[C@H](C2)O3)O4)co1`, -4% [at 11.4 µM] (inactive).

`O=C(Oc1ccccc1)N1CCC2(CCN(Cc3ccccc3)CC2)CC1`: the “activity, negative = inhibition” value is 7% (inactive). Same read-out and setting: to `C[C@@]12CC[C@@H]3[C@H](CCC4=CC(=O)CC[C@]43C)[C@@H]1CC[C@@H]2C(=O)Cn1cnc2c(=S)nc[nH]c21` belongs -11.6% [at 11.4 µM] (inactive). Consider `CC1(C)[C@@H]2CC[C@]1(C)CN(CCC[N+](C)(C)C)C2`, for which the “activity, negative = inhibition” value was 1.62% [at 11.4 µM] (inactive). As to `C[C@@H]1[C@@H]2Cc3ccc(O)cc3[C@@]1(C)CCN2CC1CC1`, the “activity, negative = inhibition” value is -8.03% (inactive). `O=C(O)C1=CCCN(CCOC(c2ccc(C(F)(F)F)cc2)c2ccc(C(F)(F)F)cc2)C1`: the half-maximal activity concentration (AC50) was 2510 nM (active). The same measure, in the same setting: the value for `CC(C)Oc1cc(-n2c(=S)[nH]c3ccccc3c2=O)c(Cl)cc1Cl` was 2240 nM (active). `CCC1(C)CC(=O)NC(=O)C1`: the activity, negative = inhibition was -12.8% [at 25.6 µM] (inactive). `Cc1cc(OCC(=O)OC(C)C)c2c3c(c(=O)oc2c1)CCCC3`: the concentration at half-maximal activity (AC50) is 2000 nM (active). On to `C[N+]1(C)CCO[C@@](O)(c2ccc(-c3ccc([C@]4(O)C[N+](C)(C)CCO4)cc3)cc2)C1`, for which the “activity, negative = inhibition” value is -5.58% (inactive). As to `O=C(O)[C@H]1C[C@@H]1[C@H](NP(=O)(c1ccccc1)c1ccccc1)c1ccccc1`, the “activity, negative = inhibition” value was 9.12% (inactive). As to `CC(=O)[C@@H]1CC[C@H]2[C@H]3CC[C@H]4C[C@@H](O)CC[C@]4(C)[C@@H]3CC[C@]12C`, the AC50 was 2000 nM (active). As for `COC(=O)[C@H]1C(=O)c2ccccc2O[C@@](C(=O)OC)(c2ccccc2)[C@@H]1c1ccccc1`, the “activity, negative = inhibition” value is -6.83% [at 11.4 µM] (inactive). `CC[C@@H]1CN2CCc3cc(OC)c(OC)cc3[C@H]2C[C@@H]1C[C@@H]1NCCc2cc(O)c(OC)cc21`: the “activity, negative = inhibition” value is 15.7% [at 25.6 µM] (inactive).

On to `O=C1C2CCN(CC2)C1(CO)CO`, for which the AC50 was 63.1 nM (active) and the activity, negative = inhibition is -2.93% [at 11.4 µM] (inactive). Turning to `N#Cc1ccc(CN2CC[C@@]3(CCCNC3)C2)cc1`, the “activity, negative = inhibition” value is -13.8% (inactive). Take `C=CCN1CC[C@]23c4c5ccc(O)c4O[C@@H]2/C(=N/NC(=O)c2ccccc2)CC[C@@]3(O)[C@H]1C5`: the “activity, negative = inhibition” value was -21.2% (inactive). For the compound `COCCn1c(SCc2nc3sc(C(=O)OC)c(C)c3c(=O)[nH]2)nc2ccccc21`, the concentration at half-maximal activity (AC50) is 891 nM (active).

`CC[N+](CC)(CCCNC1=CC(=O)C(NCCC[N+](CC)(CC)Cc2ccccc2)=CC1=O)Cc1ccccc1`: the “activity, negative = inhibition” value is 10.8% (inactive).

Consider `N=C(N)n1cc(/C=N\N=C(N)N)cn1`, for which the activity, negative = inhibition is 5.35% [at 11.4 µM] (inactive). In the case of `Oc1ccc([C@H](O)[C@@H]2CCCCN2)cc1O`, the activity, negative = inhibition is -5.3% [at 11.4 µM] (inactive). As to `c1cnc(N2CCC3(CCNCC3)CC2)nc1`, the activity, negative = inhibition result was “inactive”. On the same count and under the same terms, to `N[C@H](CCCCCP(=O)(O)O)C(=O)O` belongs “inactive”; to `O=C(NCP(=O)(O)O)c1cccnc1`, 1.84% [at 11.4 µM] (inactive). The same measure, in the same setting: the value for `CCCn1c(C)c(C(=O)c2ccc3ccccc3c2)c2ccccc21` was 6.27% (inactive). For `N#CCCN`, the “activity, negative = inhibition” value is -12.2% (inactive). The same measure, in the same setting: the value for `O=C1c2cc([N+](=O)[O-])ccc2-c2ccc3c4ccc5c6c(ccc(c7ccc1c2c73)c64)C(=O)c1cc([N+](=O)[O-])ccc1-5` was -26.9% [at 11.4 µM] (inactive). For the compound `O=C(C[C@H](c1ccccc1)c1c(O)c2ccccc2oc1=O)c1ccccc1`, the half-maximal activity concentration (AC50) was 631 nM (active). Still for that read-out and setting: to `CN1C(=O)C(C2c3ccccc3C(=O)N2Cc2ccc([N+](=O)[O-])cc2)C(=O)N(C)C1=O` (stereo not drawn) belongs 25100 nM (active). As to `C[C@@H](O)CN(CCN(C[C@@H](C)O)C[C@@H](C)O)C[C@@H](C)O.O=[N+]([O-])O.[Cu]`, the AC50 was 794 nM (active).

Regarding `CC(C)c1ccc(C(c2c(O)c3ccccc3oc2=O)c2c(O)c3ccccc3oc2=O)cc1`, the half-maximal activity concentration (AC50) was 3160 nM (active). Take `CC(C)NC(=O)N1CCC2(CC1)CCN(C(=O)Oc1ccccc1)CC2`: the “activity, negative = inhibition” value was 12% (inactive). The same measure, in the same setting: the value for `CO[C@@H](C)[C@](O)(C(=O)OCC1=CCN2CC[C@@H](O)[C@H]12)C(C)C` was 7.91% [at 25.6 µM] (inactive); that for `C[C@@H]1O[C@@H](O[C@H]2C[C@@H](O)[C@]3(CO)[C@@H]4[C@@H](O)C[C@]5(C)[C@H]([C@@H]6COC(=O)C6)CC[C@@]5(O)[C@H]4CC[C@@]3(O)C2)[C@H](O)[C@H](O)[C@@H]1O` was 6.73% (inactive).
